PubChem BioAssay (EPA / NIEHS)
A structure can be active in one record and inactive in another. The source made the active and inactive calls. The calls were made as follows: active = hit-call score of the fitted dose curve at least 0.9, where 1 is the maximum; inactive = score below 0.9.

Columns and labels:
[1] = ATG_CRE_CIS: Attagene CIS-FACTORIAL HepG2 Assay for human cAMP Responsive Element (CRE) binding protein 3 (AID 2282926); conditions: HepG2 CRE cis-reporter, Attagene multiplexed mRNA; actives raise or lower the signal
In short: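 We dosed HepG2 cells bearing multiple cis-promoter reporter units for 24 h and measured reporter mRNA by RT-PCR with capillary electrophoresis detection. Bidirectional concentration-response fitting used DMSO as negative control.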

[2] = biological target: CCAAT/enhancer-binding protein beta (Homo sapiens) (UniProt P17676); assay: ATG_C_EBP_CIS: Attagene CIS-FACTORIAL HepG2 Assay for human CCAAT/Enhancer Binding Protein (C/EBP) beta (AID 2282927); conditions: HepG2 Attagene cis-factorial transcription factor reporter; actives raise or lower the signal
In short: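 RT-PCR/capillary electrophoresis fluorescence of reporter mRNA, 24 h post-dose, in HepG2 cells carrying transfected cis-promoter reporter units. Bidirectional curve fitting against DMSO baseline captures gain or loss of signal.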

[3] = ATG_CMV_CIS: Attagene CIS-FACTORIAL HepG2 Assay for human CMV (Internal Marker) (AID 2282928); conditions: HepG2 CMV promoter reporter, transcription factor profiling; actives raise or lower the signal;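 also: endpoint acts as a background internal control marker rather than a target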
In short: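 After transient transfection of HepG2 with reporter transcription units driven by cis-regulatory promoters, cells receive test chemical for 24 h. Labeled reporter amplicons, digested with HpaI, are sized and quantified by capillary electrophoresis against DMSO.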

[4] = ATG_DR4_LXR_CIS: Attagene CIS-FACTORIAL HepG2 Assay for human Liver X Receptor (LXR), DR4 submotif (AID 2282929); conditions: HepG2 Attagene DR4 cis-reporter, mRNA transcription; actives raise or lower the signal
In short: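 The endpoint is DR4-element-driven reporter transcripts after 24 h chemical exposure of transfected HepG2 cells. These were measured via RT-PCR and capillary electrophoresis, and gain or loss of signal was fitted relative to DMSO controls.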

[5] = biological target: Aryl hydrocarbon receptor (Homo sapiens) (UniProt P35869); assay: ATG_Ahr_CIS: Attagene CIS-FACTORIAL HepG2 Assay for human Aryl Hydrocarbon Receptor (Ahr) (AID 2282930); conditions: HepG2 AhR cis-factorial reporter transcription; actives raise or lower the signal
In short: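 HepG2 cells transiently transfected with cis-element-driven multiplexed reporter transcription units; endogenous transcription factor activity measured as reporter mRNA 24 h after dosing. RT-PCR, 6-FAM labelling, HpaI digestion, capillary electrophoresis; bidirectional fitting versus DMSO baseline.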

[6] = ATG_AP_1_CIS: Attagene CIS-FACTORIAL HepG2 Assay for human Activator Protein 1 (AP-1) (AID 2282931); conditions: HepG2 Attagene cis-factorial AP-1 reporter mRNA; actives raise or lower the signal
In short: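 Readout is reporter transcript level from endogenous transcription factor activity, quantified by RT-PCR with fluorescent primer extension and capillary electrophoresis. Transiently transfected HepG2 cells, 24 h exposure. Curves fitted both directions versus DMSO.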

[7] = ATG_AP_2_CIS: Attagene CIS-FACTORIAL HepG2 Assay for human Activator Protein 2 (AP-2) (AID 2282932); conditions: HepG2 AP-2 cis-reporter, Attagene transcription factor profiling; actives raise or lower the signal
In short: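 Bidirectional curve fitting against DMSO was applied to reporter mRNA signals from HepG2 cells 24 h after dosing. Cis-promoter reporter units, transiently transfected, were read by RT-PCR plus capillary electrophoresis.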

[8] = ATG_BRE_CIS: Attagene CIS-FACTORIAL HepG2 Assay for human Bone Morphogenetic Protein (BMP) Response Element (BRE) (AID 2282933); conditions: HepG2 BMP response element reporter, Attagene transcription factor profiling; actives raise or lower the signal
In short: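 Multiplexed cis-reporter assay, HepG2, 24 h exposure. mRNA from reporter units quantified via RT-PCR/CE; DMSO baseline; bidirectional curve fit.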

[9] = biological target: Transcription factor E2F1 (Homo sapiens) (UniProt Q01094); assay: ATG_E2F_CIS: Attagene CIS-FACTORIAL HepG2 Assay for human E2F Transcription Factor 1 (AID 2282935); conditions: HepG2 Attagene cis-reporter, E2F reporter RNA transcripts; actives raise or lower the signal
In short: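 Multiplexed cis-reporter assay: HepG2, transient transfection, 24 h dosing, mRNA quantitation by labeled RT-PCR and CE.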

[10] = biological target: Retinoic acid receptor alpha (Homo sapiens) (UniProt P10276); assay: ATG_DR5_RAR_CIS: Attagene CIS-FACTORIAL HepG2 Assay for human Retinoic Acid Receptor Alpha (RARE), DR5 submotif (AID 2282934); conditions: HepG2 Attagene cis-factorial RARE DR5 reporter, mRNA; actives raise or lower the signal;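 as to AC50: reporter responds to endogenous RAR alpha beta and gamma in HepG2 not RARA alone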
In short: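 HepG2 cells transiently transfected with multiplexed reporter units under cis (DR5 RARE) promoters, so endogenous transcription factor activity is measured. After 24 h compound exposure, reporter mRNA is quantified by RT-PCR with fluorescent labelling and capillary electrophoresis; bidirectional fitting versus DMSO.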

Measured: AC50

Chain of Aryl hydrocarbon receptor (Homo sapiens) (P35869 whole entry, looked up): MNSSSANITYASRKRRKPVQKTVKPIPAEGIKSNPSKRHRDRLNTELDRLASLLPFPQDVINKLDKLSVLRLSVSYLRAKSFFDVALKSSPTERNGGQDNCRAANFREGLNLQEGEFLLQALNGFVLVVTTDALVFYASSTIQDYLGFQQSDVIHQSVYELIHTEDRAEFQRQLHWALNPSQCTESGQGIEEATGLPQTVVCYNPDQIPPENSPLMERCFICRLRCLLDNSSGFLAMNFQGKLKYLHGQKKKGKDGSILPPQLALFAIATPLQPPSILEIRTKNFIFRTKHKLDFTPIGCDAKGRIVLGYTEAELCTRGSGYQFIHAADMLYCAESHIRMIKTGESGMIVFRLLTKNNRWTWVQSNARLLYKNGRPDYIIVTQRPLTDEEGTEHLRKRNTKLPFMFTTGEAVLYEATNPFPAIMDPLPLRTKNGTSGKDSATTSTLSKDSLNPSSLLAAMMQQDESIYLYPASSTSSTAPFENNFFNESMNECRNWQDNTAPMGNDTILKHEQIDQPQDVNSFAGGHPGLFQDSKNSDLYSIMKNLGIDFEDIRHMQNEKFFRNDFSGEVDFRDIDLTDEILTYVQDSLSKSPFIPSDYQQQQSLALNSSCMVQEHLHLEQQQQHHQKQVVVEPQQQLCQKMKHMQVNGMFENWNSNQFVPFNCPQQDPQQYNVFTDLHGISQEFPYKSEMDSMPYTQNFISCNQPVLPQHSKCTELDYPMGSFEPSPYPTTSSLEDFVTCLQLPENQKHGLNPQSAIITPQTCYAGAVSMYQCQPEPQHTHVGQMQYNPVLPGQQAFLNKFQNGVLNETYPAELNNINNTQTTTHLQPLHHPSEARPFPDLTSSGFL
Chain of CCAAT/enhancer-binding protein beta (Homo sapiens) (P17676 whole entry, looked up): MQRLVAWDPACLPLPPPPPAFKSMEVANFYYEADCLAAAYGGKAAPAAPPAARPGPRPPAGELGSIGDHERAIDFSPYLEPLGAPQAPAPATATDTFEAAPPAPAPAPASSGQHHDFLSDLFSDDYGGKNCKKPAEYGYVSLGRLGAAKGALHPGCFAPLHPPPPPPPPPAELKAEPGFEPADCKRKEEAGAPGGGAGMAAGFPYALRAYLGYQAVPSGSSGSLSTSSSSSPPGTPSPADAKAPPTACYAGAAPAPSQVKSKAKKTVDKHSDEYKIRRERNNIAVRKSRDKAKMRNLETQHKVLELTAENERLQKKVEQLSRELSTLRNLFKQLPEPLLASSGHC
Chain of Retinoic acid receptor alpha (Homo sapiens) (P10276 whole entry, looked up): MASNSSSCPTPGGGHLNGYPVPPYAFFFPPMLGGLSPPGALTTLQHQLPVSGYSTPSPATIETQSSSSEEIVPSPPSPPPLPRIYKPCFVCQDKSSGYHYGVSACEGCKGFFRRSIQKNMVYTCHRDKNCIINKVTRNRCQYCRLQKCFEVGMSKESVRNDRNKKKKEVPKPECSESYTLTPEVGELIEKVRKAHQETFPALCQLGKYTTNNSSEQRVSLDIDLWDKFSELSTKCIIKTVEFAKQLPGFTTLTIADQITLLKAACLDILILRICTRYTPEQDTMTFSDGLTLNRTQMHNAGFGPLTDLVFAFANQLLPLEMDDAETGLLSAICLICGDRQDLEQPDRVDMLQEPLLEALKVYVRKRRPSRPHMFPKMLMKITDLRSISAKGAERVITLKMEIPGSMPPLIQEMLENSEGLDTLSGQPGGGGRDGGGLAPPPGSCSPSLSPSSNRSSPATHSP
Chain of Transcription factor E2F1 (Homo sapiens) (Q01094 whole entry, looked up): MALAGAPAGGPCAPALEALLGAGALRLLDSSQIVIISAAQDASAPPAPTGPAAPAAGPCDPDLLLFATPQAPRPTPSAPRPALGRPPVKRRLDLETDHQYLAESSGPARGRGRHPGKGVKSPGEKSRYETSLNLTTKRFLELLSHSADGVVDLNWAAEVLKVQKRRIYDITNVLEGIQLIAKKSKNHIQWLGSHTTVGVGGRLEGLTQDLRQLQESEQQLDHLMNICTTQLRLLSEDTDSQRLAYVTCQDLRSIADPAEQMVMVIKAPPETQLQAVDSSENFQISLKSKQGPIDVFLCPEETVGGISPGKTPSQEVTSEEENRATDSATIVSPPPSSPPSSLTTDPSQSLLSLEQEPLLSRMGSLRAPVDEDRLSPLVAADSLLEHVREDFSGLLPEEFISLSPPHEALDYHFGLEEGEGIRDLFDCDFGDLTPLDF

O=C(O)C1C(C(=O)O)C2(Cl)C(Cl)=C(Cl)C1(Cl)C2(Cl)Cl (stereo unspecified)
not listed: [10]
inactive: all other assays above

N#Cc1ccc(O)cc1
inactive: all assays above

Cc1c([N+](=O)[O-])cc2c(c1[N+](=O)[O-])C(C)(C)CC2(C)C
active: [3] 100 µM | [8] 100 µM | [10] 2.78 µM
inactive: all other assays above

CC(Cl)CN(C)C (stereo unspecified)
not listed: [7]
inactive: all other assays above

CSC(C)(C)C=NO
not listed: [7] | [9] | [10]
inactive: all other assays above

N#Cc1cc([N+](=O)[O-])ccc1N
active: [5] 2.51 µM
inactive: all other assays above

OCC1CO1 (stereo unspecified)
not listed: [9] | [10]
inactive: all other assays above

CCOP(=S)(NC(C)C)Oc1ccccc1C(=O)OC(C)C (stereo unspecified)
active: [4] 26.5 µM
inactive: all other assays above

OCC(F)(F)OC(F)(F)C(F)(F)OC(F)(F)C(F)(F)OC(F)(F)F
inactive: [1] | [2] | [3] | [4] | [5] | [7] | [8] | [10] | [9]
active: [4] 80.8 µM

O=C(O)C(F)(F)OC(F)(F)C(F)(F)OC(F)(F)F
inactive: all assays above

O=C(CBr)OCc1ccccc1
not listed: [9]
inactive: all other assays above

NNC(N)=S
not listed: [9]
inactive: all other assays above

O=P1(N(CCCl)CCCl)NCCCO1 (stereo unspecified)
not listed: [9] | [10]
inactive: all other assays above

CCOC(=O)c1ccccc1N
inactive: all assays above

Clc1ccc(Oc2ccccc2)cc1
inactive: all assays above

Cc1ccc2c(c1N)C(=O)c1ccccc1C2=O
active: [5] 4.15 µM | [6] 150 µM
not listed: [9]
inactive: all other assays above

COP(=O)(CCC(=O)NCO)OC
inactive: all assays above

COP(N)(=S)OC
not listed: [9]
inactive: all other assays above

O=C(O)C(Cl)Cl
not listed: [10]
inactive: all other assays above

Oc1ccc(I)cc1
inactive: all assays above

COC(=O)C(F)(F)C(F)(F)OC(F)(C(F)(F)F)C(F)(F)OC(F)=C(F)F (stereo unspecified)
inactive: [1] | [2] | [3] | [4] | [5] | [8] | [10] | [9]
active: [4] 20.2 µM

O=c1[nH]c2ccccc2c(=O)o1
active: [5] 89.5 µM
inactive: all other assays above

CC(C)Nc1ccc(Nc2ccccc2)cc1
active: [3] 60 µM | [4] 32.4 µM | [6] 60 µM
inactive: all other assays above

O=[N+]([O-])c1ccccc1
inactive: all assays above

O=C(O)C=CC(F)(C(F)(F)F)C(F)(F)F
inactive: all assays above

CCN(CC)c1ccccc1
not listed: [10]
inactive: all other assays above

CCNc1nc(Cl)nc(NC(C)(C)C)n1
inactive: all assays above

ClC(Cl)=C(c1ccc(Cl)cc1)c1ccccc1Cl
active: [3] 36.5 µM | [4] 27.3 µM | [5] 27.2 µM | [6] 57.5 µM | [10] 27 µM
inactive: [1] | [2] | [7] | [8]

CCOP(=S)(OCC)SCSc1ccc(Cl)cc1
inactive: all assays above

CC(=O)CCc1ccc2c(c1)OCO2
inactive: all assays above

COCCOCCO
inactive: all assays above

O=[N+]([O-])c1cc(Cl)ccc1Cl
inactive: all assays above

CCOP(=S)(OCC)SCn1nnc2ccccc2c1=O
active: [4] 64.7 µM | [8] 173 µM
not listed: [9]
inactive: all other assays above

Cc1ccc(C(=O)Cl)cc1
not listed: [7]
inactive: all other assays above

COP(=O)(O)OC
inactive: all assays above

CC(C)(C)OOC(C)(C)C
not listed: [9] | [10]
inactive: all other assays above

CC(=O)c1ccc(-c2ccccc2)cc1
active: [5] 56.5 µM
not listed: [7] | [9]
inactive: all other assays above

OCC(F)(F)OC(F)(F)C(F)(F)OC(F)(F)CO
inactive: all assays above

Cc1ccc(N)cc1N
active: [5] 5.24 µM
not listed: [7] | [9] | [10]
inactive: all other assays above

CCOP(=O)(O)C(N)=O
not listed: [6] | [7] | [9]
inactive: all other assays above

Nc1ccc(Cl)cc1
not listed: [7] | [10]
inactive: all other assays above

CCOP(=S)(Oc1ccc([N+](=O)[O-])cc1)c1ccccc1 (stereo unspecified)
active: [4] 28.4 µM | [6] 22.1 µM | [8] 62.6 µM
not listed: [7]
inactive: all other assays above

Cn1[nH]nnc1=S
not listed: [6] | [9]
inactive: all other assays above

OCC(F)(F)OC(F)(F)C(F)(F)OC(F)(F)C(F)(F)OC(F)(F)CO
active: [1] 35.5 µM
not listed: [7]
inactive: all other assays above

CCN(CC)C1CCCCC1
not listed: [6]
inactive: all other assays above

CC(C)CBr
not listed: [6] | [9]
inactive: all other assays above

O=c1ssc(Cl)c1Cl
active: [1] 50.9 µM | [2] 53.4 µM | [4] 52.7 µM
not listed: [6]
inactive: all other assays above

O=NN1CCCC1
not listed: [7]
inactive: all other assays above

CCCCN(CC)C(=O)SCCC
not listed: [7]
inactive: all other assays above

O=C(O)C(F)(OC(F)(F)C(F)(F)C(F)(F)F)C(F)(F)F (stereo unspecified)
not listed: [7]
inactive: all other assays above

Cc1cc(C)c(C(=O)P(=O)(c2ccccc2)c2ccccc2)c(C)c1
active: [4] 11.5 µM | [7] 59.3 µM
not listed: [6] | [9]
inactive: all other assays above
